Test results as given in the supplement of paper PMC8975748.
Structures can show the parent of a compound that is named as a salt. ± gives the standard deviation of the averaged measurements.

Key:
[1] = tested on: Saccharomyces cerevisiae BY4741 SeMeCo community; assay: mean cell size (pixel area) (pixels); higher = larger cells; conditions: 10 µM; 24 h; SM minimal medium
Summary of the method: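 A four-plasmid fluorescent Saccharomyces cerevisiae BY4741 community was tested; each plasmid complements one auxotrophy and carries a fluorescent marker. An overnight preculture at OD600 = 1.0 was diluted to OD600 = 0.3, and 70 µl was added to 384-well plates acoustically predosed with drug (final 10 µM) in SM medium for 24 h. Cells were fixed with paraformaldehyde and imaged by automated confocal microscopy, with analysis in Harmony. Mean cell pixel area per well is averaged over 3 replicates. Same SeMeCo high-content imaging drug screen: Selleck FDA-approved drugs at 10 µM, 24 h in SM medium, 384-well plates, 3 replicates.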

[2] = tested on: Saccharomyces cerevisiae BY4741 SeMeCo community; assay: z-score of prototroph abundance vs DMSO median; higher = larger share of this subpopulation than in DMSO controls; conditions: 10 µM; 24 h; SM minimal medium; subpopulation (auxotrophy): Prototroph
Summary of the method: (§1)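 A Saccharomyces cerevisiae BY4741 community carried four plasmids, each restoring one auxotrophy and encoding a distinct fluorescent protein. It was pre-grown overnight to OD600 1.0, diluted to 0.3, and 70 µl was added to 384-well plates acoustically predosed with library drugs (10 µM final), then grown 24 h in minimal SM medium. Cells were paraformaldehyde-fixed and imaged by automated confocal microscopy, with single-auxotroph fluorescent strains setting thresholds and autofluorescence correction. Each subpopulation's abundance was scored as a z-score against the vehicle-well median.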

[3] = tested on: Saccharomyces cerevisiae BY4741 SeMeCo community; assay: z-score of subpopulation abundance vs DMSO median, subpopulation auxotrophic for M; higher = larger share of this subpopulation than in DMSO controls; conditions: 10 µM; 24 h; SM minimal medium; subpopulation (auxotrophy): M
Summary of the method: as §1

[4] = tested on: Saccharomyces cerevisiae BY4741 SeMeCo community; assay: z-score of subpopulation abundance vs DMSO median, subpopulation auxotrophic for L; higher = larger share of this subpopulation than in DMSO controls; conditions: 10 µM; 24 h; SM minimal medium; subpopulation (auxotrophy): L
Summary of the method: as §1

[5] = tested on: Saccharomyces cerevisiae BY4741 SeMeCo community; assay: z-score of subpopulation abundance vs DMSO median, subpopulation auxotrophic for LU; higher = larger share of this subpopulation than in DMSO controls; conditions: 10 µM; 24 h; SM minimal medium; subpopulation (auxotrophy): LU
Summary of the method: as §1

[6] = tested on: Saccharomyces cerevisiae BY4741 SeMeCo community; assay: z-score of subpopulation abundance vs DMSO median, subpopulation auxotrophic for LM; higher = larger share of this subpopulation than in DMSO controls; conditions: 10 µM; 24 h; SM minimal medium; subpopulation (auxotrophy): LM
Summary of the method: as §1

[7] = tested on: Saccharomyces cerevisiae BY4741 SeMeCo community; assay: z-score of subpopulation abundance vs DMSO median, subpopulation auxotrophic for HM; higher = larger share of this subpopulation than in DMSO controls; conditions: 10 µM; 24 h; SM minimal medium; subpopulation (auxotrophy): HM
Summary of the method: as §1

[8] = tested on: Saccharomyces cerevisiae BY4741 SeMeCo community; assay: z-score of subpopulation abundance vs DMSO median, subpopulation auxotrophic for HU; higher = larger share of this subpopulation than in DMSO controls; conditions: 10 µM; 24 h; SM minimal medium; subpopulation (auxotrophy): HU
Summary of the method: as §1

[9] = tested on: Saccharomyces cerevisiae BY4741 SeMeCo community; assay: z-score of subpopulation abundance vs DMSO median, subpopulation auxotrophic for UM; higher = larger share of this subpopulation than in DMSO controls; conditions: 10 µM; 24 h; SM minimal medium; subpopulation (auxotrophy): UM
Summary of the method: as §1

[10] = tested on: Saccharomyces cerevisiae BY4741 SeMeCo community; assay: z-score of subpopulation abundance vs DMSO median, subpopulation auxotrophic for HL; higher = larger share of this subpopulation than in DMSO controls; conditions: 10 µM; 24 h; SM minimal medium; subpopulation (auxotrophy): HL
Summary of the method: as §1

[11] = tested on: Saccharomyces cerevisiae BY4741 SeMeCo community; assay: z-score of subpopulation abundance vs DMSO median, subpopulation auxotrophic for HLU; higher = larger share of this subpopulation than in DMSO controls; conditions: 10 µM; 24 h; SM minimal medium; subpopulation (auxotrophy): HLU
Summary of the method: as §1

[12] = tested on: Saccharomyces cerevisiae BY4741 SeMeCo community; assay: z-score of subpopulation abundance vs DMSO median, subpopulation auxotrophic for HUM; higher = larger share of this subpopulation than in DMSO controls; conditions: 10 µM; 24 h; SM minimal medium; subpopulation (auxotrophy): HUM
Summary of the method: as §1

[13] = tested on: Saccharomyces cerevisiae BY4741 SeMeCo community; assay: z-score of subpopulation abundance vs DMSO median, subpopulation auxotrophic for LUM; higher = larger share of this subpopulation than in DMSO controls; conditions: 10 µM; 24 h; SM minimal medium; subpopulation (auxotrophy): LUM
Summary of the method: as §1

[14] = tested on: Saccharomyces cerevisiae BY4741 SeMeCo community; assay: z-score of subpopulation abundance vs DMSO median, subpopulation auxotrophic for HLUM; higher = larger share of this subpopulation than in DMSO controls; conditions: 10 µM; 24 h; SM minimal medium; subpopulation (auxotrophy): HLUM
Summary of the method: as §1

[15] = tested on: Saccharomyces cerevisiae BY4741 SeMeCo community; assay: z-score of subpopulation abundance vs DMSO median, subpopulation auxotrophic for U; higher = larger share of this subpopulation than in DMSO controls; conditions: 10 µM; 24 h; SM minimal medium; subpopulation (auxotrophy): U
Summary of the method: as §1

[16] = tested on: Saccharomyces cerevisiae BY4741 SeMeCo community; assay: z-score of subpopulation abundance vs DMSO median, subpopulation auxotrophic for H; higher = larger share of this subpopulation than in DMSO controls; conditions: 10 µM; 24 h; SM minimal medium; subpopulation (auxotrophy): H
Summary of the method: as §1

[17] = tested on: Saccharomyces cerevisiae BY4741 SeMeCo community; assay: z-score of subpopulation abundance vs DMSO median, subpopulation auxotrophic for HLM; higher = larger share of this subpopulation than in DMSO controls; conditions: 10 µM; 24 h; SM minimal medium; subpopulation (auxotrophy): HLM
Summary of the method: as §1

SMILES	mean cell size [1]	z-score of prototroph abundance [2]	z-score of subpopulation abundance [3]	z-score of subpopulation abundance [4]	z-score of subpopulation abundance [5]	z-score of subpopulation abundance [6]	z-score of subpopulation abundance [7]	z-score of subpopulation abundance [8]	z-score of subpopulation abundance [9]	z-score of subpopulation abundance [10]	z-score of subpopulation abundance [11]	z-score of subpopulation abundance [12]	z-score of subpopulation abundance [13]	z-score of subpopulation abundance [14]	z-score of subpopulation abundance [15]	z-score of subpopulation abundance [16]	z-score of subpopulation abundance [17]
Cc1ccc(Sc2ccccc2N2CCNCC2)c(C)c1	12.22 ± 0.086	0.66	-0.9	-0.27	-0.09	-0.55	-0.62	-0.76	-0.97	-0.11	0.19	-0.46	-0.73	-0.16			
Cc1cc(O)c(C(=O)N[C@@H](C(=O)N[C@@H]2C(=O)N3C(C(=O)O)=C(CSc4nnnn4C)CS[C@H]23)c2ccc(O)cc2)cn1 [Cefpiramide sodium]	12.3 ± 0.13	-0.28	0.99	-0.92	-0.12	-0.42	0.57	0.5	0.29		0.16	-0.35	-0.42	-0.55	0.61	-0.05	
NC(=N\CCCCCC/N=C(N)/N=C(\N)Nc1ccc(Cl)cc1)/N=C(\N)Nc1ccc(Cl)cc1 [Chlorhexidine diacetate]	11.5 ± 0.11		-2.47	-0.29	-1.43	-0.7	-1.35	-0.08		1.03	1.21	-0.61	1.19	2.97	-0.99	0.93	
CCn1cc(C(=O)O)c(=O)c2cc(F)c(N3CCNCC3)nc21 [Enoxacin]	12.3 ± 0.26	0.22	-0.85	1.22	0.6	1.61	-1.07	-0.82	-0.47	0.3	0.23	-0.01		0.48	-0.4	-0.39	
Cc1nnc(SCC2=C(C(=O)O)N3C(=O)[C@@H](NC(=O)Cn4cc(Cl)c(=O)c(Cl)c4)[C@H]3SC2)s1 [Cefazedone]	12.5 ± 0.39	0.73	0.65	-0.83	-0.24			-0.74	-0.27	-1.2	-1.4		-1.02	-0.54	-0.01	-0.61	-0.49
C[C@H]1[C@H](NC(=O)/C(=N\OC(C)(C)C(=O)O)c2csc(N)n2)C(=O)N1S(=O)(=O)O [Aztreonam]	12.5 ± 0.18	-0.5	0.26	0.74	0.39	0.99	0.36	-0.08		0.25	0.52	-0.1	0.97	0.34	-0.07	-0.29	
NC(=O)OCC(COC(N)=O)c1ccccc1 [Felbamate]	12.33 ± 0.12	1.19	-0.21	-0.15	-0.71	-1.27	-1.32	-0.73		-0.42	-1.23	-0.71	-0.77	-0.68	-0.1		
O=C(O)CCC(=O)OC[C@@H](NC(=O)C(Cl)Cl)[C@H](O)c1ccc([N+](=O)[O-])cc1 [Chloramphenicol sodium succinate]	12.13 ± 0.03		0.71	2.27	0.45	1.25	0.94	-1.04	-0.25	1.46	1.48	0.13	1.21	0.88	-0.91	0.42	
CCCCC(F)(F)[C@@]1(O)CC[C@H]2[C@@H](CC(=O)[C@@H]2CCCCCCC(=O)O)O1 [Lubiprostone]	12.6 ± 0.28	1.04	-0.11	-1.05	-0.53	-1.08	-0.8	-0.05	-0.29	-0.29	-0.93	-1.08	-0.67	-0.37	0.27	-0.12	
CCN(CC)CCOC(=O)c1ccc(N)cc1Cl [Chloroprocaine HCl]	12.51 ± 0.1	-0.55	0.42	0.95	0.13	0.62	-0.02	-0.26	0.74	-0.09	0.39	0.14	0.45	0.58	0.25	-0.3	
Oc1ccc(Cl)c2cccnc12 [Cloxiquine]	14.28 ± 0.12	-17.6	5.82	-1.33	6.41	8.36	26.6	11.8	6.45	17.4	17.6	14.5	22.1	43.7		13.1	
Nc1nc2c(ncn2COCCO)c(=O)[nH]1 [Aciclovir]	12.5 ± 0.32	0.49	-0.02	1.26	0.29	0.9	-0.46	-0.91	-0.79		-0.88	-1.32	0.25	0.48	-0.49	-0.28	
C[n+]1ccccc1/C=N/O [Pralidoxime chloride]	11.9 ± 0.062	-0.28	1.37	-0.96	0.11	0.17	-0.08	0.45	1.18	-0.65	-0.43	0.39	0.34	-0.34	1.25	-1.61	
C[N+]1(C)[C@@H]2C[C@@H](OC(=O)C(O)(c3cccs3)c3cccs3)C[C@H]1[C@@H]1O[C@@H]12 [Tiotropium Bromide hydrate]	12.5 ± 0.25	0.56	0.04	-0.76	-0.81	-0.42	-0.06	-0.66	0.07	-0.52	-0.81	-0.43	-0.67	-0.81	0.36	-0.8	
CC(C)Cc1ccc(C(C)C(=O)O)cc1 (stereo not given) [Ibuprofen]	13.04 ± 0.12	3.17	-0.51	-0.92	-2.51	-0.71	-1.2	-2.1	-3.84		-0.51	-3.22	-2.23	-0.59	-1.82	-0.54	
